Data taken from PubChem BioAssay AID893 (National Center for Advancing Translational Sciences (NCATS), 2007).
Values joined by “and” are separate entries in the source; they are usually repeats but may differ in a detail not shown here. Identical values can stand only once. Out of some 75,000 compounds screened, about 5,700 (7.6%) were called active. Entries that show only a call come without a potency. Roughly 7% stayed inconclusive and do not appear here. The call rests on the fitted dose curve; in most records, active means well fitted inhibition curve with a large enough effect; inconclusive means small, poorly fitted or top-dose-only effect; inactive means no such curve, though single readings can be large or run the other way. Only a selection was taken, and actives are over-represented in it overall.

Biological target: 3-hydroxyacyl-CoA dehydrogenase type-2 (Homo sapiens) (UniProt Q99714)
Assay: qHTS Assay for Inhibitors of HSD17B4, hydroxysteroid (17-beta) dehydrogenase 4;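 further: the protocol describes HADH2 (HSD17B10) and not the HSD17B4 of the title; nearly all actives have a fitted effect of over 70% in size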
Details: recombinant HSD17B10, NADH fluorescence kinetic; series mostly up to 57.1 µM
Procedure, shortened: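 20 nM HADH2, pH 9.0 Tris/Tween; cpd preinc 15 min RT; start w/ 1 mM NAD+ + 90 uM b-hydroxybutyryl-CoA; kinetic fluor ex360/em450 q30s x 4 min; delta last-first.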
Potency means the concentration at half of the fitted maximal effect.

| SMILES | Potency | activity change, negative = inhibition |
| --- | --- | --- |
| O=c1cc(CO)oc(CN2CCC(Cc3ccccc3)CC2)c1O | inactive |  |
| CCOC(=O)c1cnc(SCC(=O)NCc2ccco2)nc1N | inactive |  |
| CC1=C(/C=C/C(C)=C/C=C/C(C)=C/C=C/C=C(C)/C=C/C=C(C)/C=C/C2=C(C)CCCC2(C)C)C(C)(C)CCC1 | inactive |  |
| Cc1c(C(=O)OCC(=O)N(CCC#N)c2ccccc2)oc2c1ccc1ccccc12 | 31.6 µM (active) |  |
| N#Cc1nc(Cc2ccccc2)oc1NCCc1ccccc1 | inactive |  |
| CCCn1c(SCC(=O)N2CCc3ccccc32)nnc1-c1ccncc1 | inactive |  |
| Fc1ccc2nc(Nc3nc4c(s3)CCCC4)sc2c1 | 25.1 µM (active) |  |
| COc1c(C)c2c(c(O)c1C/C=C(\C)CCC(=O)O)C(=O)OC2 | 12.6 µM (active) and 25.1 µM (active) |  |
| Cc1cc(C)nc(N2C(=O)CC(Cc3ccccc3)C2=O)n1 (centres undefined) | inactive |  |
| Cc1ccc(-n2nc(-c3ccco3)cc2C(=O)NCc2cccnc2)cc1 | inactive |  |
| CCOC(=O)C1CCCN(C(=O)CN(c2ccc(OC)cc2)S(=O)(=O)c2c(C)noc2C)C1 (centres undefined) | inactive |  |
| O=C(Cl)c1ccc([N+](=O)[O-])cc1 | inactive |  |
| CC(C)N(CCNC(=O)c1ccc(-n2c(=O)c(=O)[nH]c3ccccc32)cc1)C(C)C | inactive |  |
| Cc1ccc2c(c1)N(CCCC(=O)NCc1cccnc1)C(=O)CO2 | inactive |  |
| CCCN1[C@H](C(=O)OC)C[C@@]2(O)[C@@H](O)[C@@H](O)[C@@H](O)C[C@@H]12 | inactive |  |
| Cn1c2c(c(=O)n(C)c1=O)C(c1ccc(O)cc1)Nc1ccccc1O2 (centres undefined) | inactive |  |
| CC(C)c1cc(CN(C)C)c(O)c(C(C)(C)C)c1 |  | 5.05% [at 11.4 µM] (inactive) |
| Cc1ccc(OCC(O)CN2CCN(CC(O)COc3ccc(C)cc3Cl)CC2)c(Cl)c1 (centres undefined) | inactive |  |
| CCOC(=O)CN(C(=O)CN1CCOCC1)c1ccc(Br)cc1 | inactive |  |
| Fc1ccc(-c2nnc3sc(-c4ccc5c(c4)OCO5)nn23)cc1 | inactive |  |
| COc1cccc(NC(=O)Nc2nnc(N3CCCCC3C)s2)c1 (centres undefined) | inactive |  |
| CCOC(=O)CSc1nc2c(c(=O)n(C)c(=O)n2C)n1Cc1ccccc1F | inactive |  |

| SMILES | Potency | activity change, negative = inhibition |
| --- | --- | --- |
| COC(=O)c1ccccc1NC(=O)c1cncc(Br)c1 | inactive |  |
| O=C(NC1CCCC1)c1ccc(Br)s1 | inactive |  |
| CCOC(=O)CSc1nnc(-c2ccco2)n1C | inactive |  |
| CC(C)CCNC(=O)CCNS(=O)(=O)c1ccc(Cl)cc1 | inactive |  |
| C=CC(=O)c1ccc2ccccc2c1 | 25.1 µM (active) |  |
| COc1cc(-c2nn3c(-c4cccc(C)c4)nnc3s2)cc(OC)c1OC | inactive |  |
| C=CC(=O)OCCOCCOCCOCCOC(=O)C=C | inactive |  |
| Cn1c(=O)n(C)c2cc(CNc3ccc(N4CCOCC4)c(C(=O)O)c3)ccc21 | 25.1 µM (active) |  |
| O=C(CS(=O)(=O)Cc1ccccc1)NCC1CCCO1 (centres undefined) | inactive |  |
| COc1cccc(-n2cc3c(c2-c2ccccc2)c(=O)n(C)c(=O)n3C)c1 | inactive |  |
| Cn1c(=O)c(CCc2ccccc2)nc2cnc(Nc3ccccc3)nc21 | inactive |  |
| CCCOc1ccc2c3c(c(=O)oc2c1OCCC)CCC3 | 12.6 µM (active) |  |
| O=C(NC1CCCCC1)c1ccc2c(=O)n(CC3CCCO3)c(=O)[nH]c2c1 (centres undefined) | 31.6 µM (active) |  |
| CCc1ccc(N(CC)c2ncnc3nc[nH]c23)cc1 | inactive |  |
| CCCC(Cl)CCCC(Cl)CCC(Cl)CCC(Cl)CCC(Cl)CCCC(Cl)CCC (centres undefined) | inactive |  |
| Cc1ccc(S(=O)(=O)c2c(N)n(C)c3nc4ccccc4nc23)cc1 | 25.1 µM (active) |  |
| CC(=O)NC1=NC(=O)CS1 | inactive |  |
| Cn1c(CN2CCOCC2)nc2cc(NC(=O)c3ccc(Cl)cc3)ccc21 | inactive |  |
| COc1cccc(Nc2nnc(SCC(=O)N3CC(C)OC(C)C3)s2)c1 (centres undefined) | inactive |  |
| CN/C(=C\[N+](=O)[O-])NCCSCc1csc(CN(C)C)n1 | inactive |  |
| O=C(CSc1nnc(-c2cccs2)n1-c1ccccc1)NCc1ccco1 | inactive |  |
| O=C(Cn1nc(Cc2cccnc2)c2ccccc2c1=O)NCC1CCCO1 (centres undefined) | inactive |  |

| SMILES | Potency | activity change, negative = inhibition |
| --- | --- | --- |
| c1ccc2[nH]c(-c3nc4ccccc4[nH]3)nc2c1 | 25.1 µM (active) |  |
| Cc1ccnc(NC(=O)c2ccc(NC(=O)c3ccco3)cc2)c1 | inactive |  |
| COc1ccc2[nH]c3cc4c(=O)c5cc(OC)ccc5[nH]c4cc3c(=O)c2c1 |  | 3.71% [at 11.4 µM] (inactive) |
| O=C(COc1ccc2oc3c(c2c1)CCCC3)Nc1ccccn1 | inactive |  |
| O=C(O)CN(Cc1ccco1)S(=O)(=O)c1ccc(F)cc1 | inactive |  |
| COCCn1c(=O)c(CCc2ccccc2)nc2cnc(N3CCNCC3)nc21 | 31.6 µM (active) |  |
| COc1cccc(C2/C(=C(/O)c3ccncc3)C(=O)C(=O)N2CCCN(C)C)c1 (centres undefined) | inactive |  |
| O=C1C(c2[nH]c3ccccc3c2O)=Nc2ccccc21 | 31.6 µM (active) |  |
| CC(N)=NCc1cccc(CN)c1 | inactive |  |
| Cc1nnc(SCC(=O)NCc2ccccc2)s1 | inactive |  |
| CCn1c(=N)n(CC(=O)c2cccc(OC)c2)c2ccccc21 | inactive |  |
| O=C(c1c(Cl)nc2sccn12)N1CCCc2ccccc21 | inactive |  |
| Cc1ccc(-n2ncc3c(N4CCN(c5ccc(F)cc5)CC4)ncnc32)c(C)c1 | inactive |  |
| CCCCOc1ccc(NC(=O)CSCC(=O)OCC)cc1 | inactive |  |
| CC(C)c1ccc(-c2nn[nH]n2)cc1 | inactive |  |
| CCC(=O)Oc1cccc(C(=O)Nc2ccc(-c3nnc(-c4ccco4)o3)cc2)c1 | 20 µM (active) |  |
| CCCC[C@H]1C(=O)N(c2ccccc2)N(c2ccc(O)cc2)C1=O |  | -15.3% [at 25.6 µM] (inactive) |
| O=C(CCN1C(=O)c2ccccc2C1=O)NCCN1CCOCC1 | inactive |  |
| O=C(O)C1=CCCN(CCON=C(c2ccccc2)c2ccccc2)C1 | inactive |  |
| O=C1OC(C(O)CO)C(O)=C1O (centres undefined) | inactive |  |
